Consider four molecules from PubChem BioAssay (EPA / NIEHS).

A word on the AC50: it is the midpoint of the concentration-response curve, whichever way the signal moves.

Assay [1] can be described thus: ATG_TAL_CIS: Attagene CIS-FACTORIAL HepG2 Assay for human TAL Basal Promoter (AID 2282966; active means hit-call score of the fitted dose curve at least 0.9, where 1 is the maximum; inactive means score below 0.9;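 further: background control endpoint measuring basal TAL promoter reporter mRNA not a specific factor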). Particulars: HepG2 Attagene cis-factorial TAL promoter reporter; actives raise or lower the signal. The gist of the method:
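Steps: transfect HepG2 with multiple reporter transcription units; dose 24 h; isolate RNA, reverse-transcribe, PCR-amplify, label with 6-FAM, digest with HpaI; resolve by capillary electrophoresis. Bidirectional fitting against DMSO baseline.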

Assay [2] can be described thus: ATG_TGFb_CIS: Attagene CIS-FACTORIAL HepG2 Assay for human Transforming Growth Factor (TGF) (AID 2282967; active means hit-call score of the fitted dose curve at least 0.9, where 1 is the maximum; inactive means score below 0.9). The note with it: HepG2 Attagene CIS TGFb reporter, mRNA transcription; actives raise or lower the signal. The gist of the method:
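Transient MRTU transfection of HepG2 (FuGene 6). Dose 24 h. TriZol RNA, oligo(dT) RT, PCR, 6-FAM primer extension, HpaI cut, CE. Bidirectional fit, DMSO = baseline.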

A short description of assay [3]: ATG_VDRE_CIS: Attagene CIS-FACTORIAL HepG2 Assay for human Vitamin D Receptor Element (VDRE) (AID 2282968; active means hit-call score of the fitted dose curve at least 0.9, where 1 is the maximum; inactive means score below 0.9). The note with it: HepG2 VDRE cis-reporter transcription, actives raise or lower the signal. The method, boiled down: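 Cell-based multiplexed reporter format in human liver HepG2 cells, 24 h post-dose. Fluorescence from capillary electrophoresis of reporter cDNA gives the signal, with DMSO as negative control and baseline.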

The target of assay [4] is Nuclear receptor subfamily 1 group I member 3 (Homo sapiens) (UniProt Q14994). Description: ATG_CAR_TRANS: Attagene TRANS-FACTORIAL HepG2 Assay for human Constitutive Androstane Receptor (CAR) (AID 2282969).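 Further: activators raise reporter mRNA above DMSO so AC50 marks induction.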 The note with it: HepG2 Attagene TRANS-FACTORIAL CAR reporter. The gist of the method:
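HepG2 cells transiently transfected with GAL4-UAS reporter units; TRANS format reads activity of exogenous chimeric NR-Gal4 protein. After 24 h dosing, reporter mRNA quantified by RT-PCR, 6-FAM labelling and capillary electrophoresis; gain of signal fitted against DMSO.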

For assay [5], the target named is Estrogen receptor (Homo sapiens) (UniProt P03372). Description: ATG_ERa_TRANS: Attagene TRANS-FACTORIAL HepG2 Assay for human Estrogen Receptor alpha (ERa) (AID 2282970). The note with it: HepG2 Attagene TRANS ERa GAL4 reporter, mRNA. The method, boiled down: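 Multiplexed cell-based reporter format in HepG2: chimeric ERa-Gal4 protein drives GAL4-UAS reporter transcription. Fluorescent reporter mRNA quantified by capillary electrophoresis 24 hours after dosing; endpoint fitted as signal gain against DMSO.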

Assay [6] has as its target Steroid hormone receptor ERR1 (Homo sapiens) (UniProt P11474). Briefly: ATG_ERRa_TRANS: Attagene TRANS-FACTORIAL HepG2 Assay for human Estrogen-Related Receptor alpha (ERRa) (AID 2282971). Particulars: HepG2 Attagene TRANS reporter, ERRa transactivation. The method, boiled down:
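Signal gain relative to DMSO for an ERRa-Gal4 chimeric receptor, read as reporter mRNA by RT-PCR/capillary electrophoresis. Human HepG2 liver cells, transient multiplex reporter transfection, 24 h chemical exposure.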

Assay [7] can be described thus: ATG_GAL4_TRANS: Attagene TRANS-FACTORIAL HepG2 Assay for GAL4 (Internal Marker) (AID 2282976). Particulars: HepG2 Attagene TRANS GAL4 internal marker reporter. The gist of the method:
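Liver HepG2 line bearing multiplexed GAL4-UAS reporter constructs; 24 h chemical treatment. Transcripts were quantified as fluorescent fragments on capillary electrophoresis after RT-PCR and HpaI cut, with activity fitted upward from DMSO.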

Assay [8] deals with Estrogen-related receptor gamma (Homo sapiens) (UniProt P62508). Description: ATG_ERRg_TRANS: Attagene TRANS-FACTORIAL HepG2 Assay for human Estrogen-Related Receptor gamma (ERRg) (AID 2282977).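 Further: hits increase reporter signal over DMSO so potencies reflect activators.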 Particulars: HepG2 Attagene TRANS reporter, ERRg transactivation. The method, boiled down:
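HepG2 cells transiently transfected with multiplexed GAL4-UAS reporter units and chimeric NR-Gal4 constructs were exposed to test chemicals for 24 h. Reporter mRNA was measured by RT-PCR, 6-FAM primer extension, HpaI digestion and capillary electrophoresis; gain-of-signal versus DMSO.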

In assay [9] the target is Glucocorticoid receptor (Homo sapiens) (UniProt P04150). Briefly: ATG_GR_TRANS: Attagene TRANS-FACTORIAL HepG2 Assay for human Glucocorticoid Receptor (GR) (AID 2282978).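 Further: activators score as hits since higher reporter transcript over DMSO is fitted.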 Particulars: HepG2 Attagene TRANS GR reporter, mRNA transcription. The method, boiled down: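 Fluorescent capillary-electrophoresis quantitation of reporter mRNA is the readout, taken 24 h after dosing human HepG2 cells carrying transiently transfected GAL4-UAS reporter units activated by chimeric NR-GAL4 fusions; activity scored as induction over DMSO.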

In assay [10] the target is Bile acid receptor (Homo sapiens) (UniProt Q96RI1). Description: ATG_FXR_TRANS: Attagene TRANS-FACTORIAL HepG2 Assay for Farnesoid X Receptor (FXR) (AID 2282979).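 Further: hits raise reporter mRNA above DMSO so AC50 marks FXR activation.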 The note with it: HepG2 Attagene TRANS FXR-GAL4 reporter transcription. The method, boiled down: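 After 24 h chemical treatment of transfected HepG2 cells, GAL4-UAS reporter transcripts driven by an exogenous FXR-GAL4 fusion were measured by RT-PCR and capillary electrophoresis. Increases over DMSO were fitted.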

Assay [11] deals with Oxysterols receptor LXR-alpha (Homo sapiens) (UniProt Q13133). Briefly: ATG_LXRa_TRANS: Attagene TRANS-FACTORIAL HepG2 Assay for human Liver X Receptor alpha (LXRa) (AID 2282980). Particulars: HepG2 Attagene TRANS reporter, LXRa transactivation. The gist of the method: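 In this multiplexed TRANS system, compounds act on HepG2 cells carrying GAL4-UAS reporter units and a receptor-GAL4 fusion for 24 h. Induced reporter RNA is amplified, fluorescently labelled and sized by capillary electrophoresis, with DMSO as baseline.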

In assay [12] the target is Oxysterols receptor LXR-beta (Homo sapiens) (UniProt P55055). Description: ATG_LXRb_TRANS: Attagene TRANS-FACTORIAL HepG2 Assay for human Liver X Receptor beta (LXRb) (AID 2282981). The note with it: HepG2 Attagene TRANS GAL4-LXRb reporter, mRNA. The method, boiled down:
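Gain-of-signal mRNA reporter endpoint, DMSO as negative control. Transiently transfected HepG2 cells carrying the NR-Gal4 chimera and GAL4-UAS reporter units were treated 24 h; transcripts quantified by RT-PCR and capillary electrophoresis fluorescence.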

The nature of assay [13]: ATG_M_06_TRANS: Attagene TRANS-FACTORIAL HepG2 Assay for M06 Transcription Factor (Internal Marker) (AID 2282983). Particulars: HepG2 Attagene TRANS M06 internal marker reporter. The method, boiled down:
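Internal-marker background readout from a multiplexed TRANS reporter system in HepG2; 24 h dosing; mRNA induction quantified by RT-PCR plus capillary electrophoresis fluorescence; DMSO as negative control and baseline.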

Assay [14] has as its target Transcriptional activator Myb (Homo sapiens) (UniProt P10242). Description: ATG_Myb_CIS: Attagene CIS-FACTORIAL HepG2 Assay for human Myeloblastosis (Myb) Proto-Oncogene Transcription Factor (AID 2282986; active means hit-call score of the fitted dose curve at least 0.9, where 1 is the maximum; inactive means score below 0.9). The note with it: HepG2 Attagene CIS-FACTORIAL Myb reporter transcription; actives raise or lower the signal. The method, boiled down: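 Reporter transcript levels, quantified by fluorescent RT-PCR and capillary electrophoresis, serve as the read-out. Transfected HepG2 cells carrying cis-promoter reporter units are dosed for 24 hours, and curves are fitted bidirectionally against DMSO controls.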

Assay [15] has as its target Nuclear respiratory factor 1 (Homo sapiens) (UniProt Q16656). Description: ATG_NRF1_CIS: Attagene CIS-FACTORIAL HepG2 Assay for human Nuclear Respiratory Factor 1 (NRF1) Orphan Gene (AID 2282987; active means hit-call score of the fitted dose curve at least 0.9, where 1 is the maximum; inactive means score below 0.9). The note with it: HepG2 NRF1 cis-element reporter, Attagene multiplex; actives raise or lower the signal. The method, boiled down: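 Multiplexed cis-reporter assay, HepG2 cells, 24 h treatment. Total RNA → oligo(dT) RT → PCR with reporter-specific primers → 6-FAM primer extension → HpaI cut → CE. Bidirectional fit vs DMSO.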

Assay [16] can be described thus: ATG_M_19_TRANS: Attagene TRANS-FACTORIAL HepG2 Assay for M19 Transcription Factor (Internal Marker) (AID 2282974). Particulars: HepG2 Attagene TRANS-FACTORIAL M19 internal marker reporter. The method, boiled down:
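Fluorescence of 6-FAM-labelled reporter cDNA fragments, separated by capillary electrophoresis, served as the readout. These derived from HepG2 cells carrying transfected GAL4-UAS reporter units after 24 h dosing, with DMSO as negative control.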

Assay [17] has as its target Hepatocyte nuclear factor 4-alpha (Homo sapiens) (UniProt P41235). Description: ATG_HNF4a_TRANS: Attagene TRANS-FACTORIAL HepG2 Assay for human Hepatocyte Nuclear Factor 4 alpha (HNF4a) (AID 2282982). Particulars: HepG2 HNF4a transactivation reporter, mRNA readout. The gist of the method: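 Gain-of-signal mRNA induction, relative to DMSO vehicle, was read after 24 h compound treatment of HepG2 cells bearing transfected GAL4-UAS reporters. Detection used RT-PCR, 6-FAM primer extension and capillary electrophoresis.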

The nature of assay [18]: ATG_M_32_TRANS: Attagene TRANS-FACTORIAL HepG2 Assay for M32 Transcription Factor (Internal Marker) (AID 2282984). The note with it: HepG2 Attagene TRANS M32 internal marker reporter. The gist of the method:
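Capillary electrophoresis of 6-FAM-labelled reporter fragments gives the signal; data fitted for gain over DMSO negative control. Source: HepG2 cells bearing transient multiple reporter transcription units, 24 h exposure.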

The target in assay [19] is X-box-binding protein 1 (Homo sapiens) (UniProt P17861). Briefly: ATG_Xbp1_CIS: Attagene CIS-FACTORIAL HepG2 Assay for human X-box Binding Protein 1 (XBP1) (AID 2282972; active means hit-call score of the fitted dose curve at least 0.9, where 1 is the maximum; inactive means score below 0.9). Particulars: HepG2 XBP1 cis-element reporter, Attagene multiplex; actives raise or lower the signal. The method, boiled down: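 HepG2 cells transiently transfected with multiple cis-element reporter units report endogenous TF activity; 24 h exposure, then reporter mRNA measured by RT-PCR, 6-FAM labelling, HpaI digestion and capillary electrophoresis. Bidirectional fitting versus DMSO.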

Assay [20] deals with Nuclear receptor subfamily 4 group A member 2 (Homo sapiens) (UniProt P43354). Briefly: ATG_NURR1_TRANS: Attagene TRANS-FACTORIAL HepG2 Assay for human Nuclear Receptor Related Protein 1 (NURR1) (AID 2282985). The note with it: HepG2 Attagene TRANS reporter, mRNA readout. The gist of the method: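 HepG2 / transient MRTU transfection / 24 h compound exposure / RT-PCR + CE fluorescence of reporter mRNA / gain-of-signal vs DMSO.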

Where “and” joins values, the source holds several entries; their conditions need not be identical. Equal values may be shown once. Records with an inconclusive call do not appear. Where a structure was tested more than once in an assay, its records may differ in their call. Calls of active or inactive are those of the source. How the source made its calls, unless noted: active means hit-call score of the fitted dose curve at least 0.9, where 1 is the maximum; inconclusive means response in the unintended direction; inactive means score below 0.9.

Sequence of Bile acid receptor (Homo sapiens) (Q96RI1 whole entry, looked up, the tested form may be a part): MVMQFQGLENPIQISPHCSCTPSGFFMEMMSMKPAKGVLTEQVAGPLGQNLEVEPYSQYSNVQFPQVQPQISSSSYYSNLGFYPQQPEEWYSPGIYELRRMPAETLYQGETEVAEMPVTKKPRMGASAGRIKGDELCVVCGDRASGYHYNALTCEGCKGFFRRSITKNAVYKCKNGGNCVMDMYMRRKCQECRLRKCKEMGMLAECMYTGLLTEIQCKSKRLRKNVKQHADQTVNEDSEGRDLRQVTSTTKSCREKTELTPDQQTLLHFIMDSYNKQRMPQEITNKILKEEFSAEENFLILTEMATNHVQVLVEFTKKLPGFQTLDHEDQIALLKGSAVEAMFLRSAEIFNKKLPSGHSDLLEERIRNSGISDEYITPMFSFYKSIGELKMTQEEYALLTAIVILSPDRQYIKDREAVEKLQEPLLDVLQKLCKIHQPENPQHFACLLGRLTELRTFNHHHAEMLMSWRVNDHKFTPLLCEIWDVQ
Sequence of Hepatocyte nuclear factor 4-alpha (Homo sapiens) (P41235 whole entry, looked up, the tested form may be a part): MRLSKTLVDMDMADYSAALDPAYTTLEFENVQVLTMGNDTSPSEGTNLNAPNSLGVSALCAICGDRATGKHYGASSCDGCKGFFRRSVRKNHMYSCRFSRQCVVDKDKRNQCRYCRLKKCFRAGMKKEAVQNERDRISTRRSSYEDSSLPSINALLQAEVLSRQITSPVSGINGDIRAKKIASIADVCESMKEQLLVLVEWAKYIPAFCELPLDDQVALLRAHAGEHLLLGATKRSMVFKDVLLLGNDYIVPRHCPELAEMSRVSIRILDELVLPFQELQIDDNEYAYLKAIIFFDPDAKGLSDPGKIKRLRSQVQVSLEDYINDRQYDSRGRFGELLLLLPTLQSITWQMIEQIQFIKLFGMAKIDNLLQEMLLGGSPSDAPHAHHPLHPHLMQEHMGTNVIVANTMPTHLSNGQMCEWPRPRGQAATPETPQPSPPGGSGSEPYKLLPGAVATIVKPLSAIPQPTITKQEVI
Sequence of Oxysterols receptor LXR-alpha (Homo sapiens) (Q13133 whole entry, looked up, the tested form may be a part): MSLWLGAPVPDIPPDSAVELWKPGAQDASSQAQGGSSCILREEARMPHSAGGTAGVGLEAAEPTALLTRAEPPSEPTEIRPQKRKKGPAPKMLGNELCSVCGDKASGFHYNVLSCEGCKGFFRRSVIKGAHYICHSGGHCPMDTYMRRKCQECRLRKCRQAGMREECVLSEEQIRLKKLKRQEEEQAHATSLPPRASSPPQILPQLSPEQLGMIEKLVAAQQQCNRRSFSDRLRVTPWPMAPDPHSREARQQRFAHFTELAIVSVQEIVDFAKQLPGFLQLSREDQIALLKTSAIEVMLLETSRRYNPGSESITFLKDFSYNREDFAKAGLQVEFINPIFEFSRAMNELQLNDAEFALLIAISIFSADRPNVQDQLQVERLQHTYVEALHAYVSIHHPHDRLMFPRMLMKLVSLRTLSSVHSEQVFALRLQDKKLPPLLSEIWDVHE
Sequence of Nuclear respiratory factor 1 (Homo sapiens) (Q16656 whole entry, looked up): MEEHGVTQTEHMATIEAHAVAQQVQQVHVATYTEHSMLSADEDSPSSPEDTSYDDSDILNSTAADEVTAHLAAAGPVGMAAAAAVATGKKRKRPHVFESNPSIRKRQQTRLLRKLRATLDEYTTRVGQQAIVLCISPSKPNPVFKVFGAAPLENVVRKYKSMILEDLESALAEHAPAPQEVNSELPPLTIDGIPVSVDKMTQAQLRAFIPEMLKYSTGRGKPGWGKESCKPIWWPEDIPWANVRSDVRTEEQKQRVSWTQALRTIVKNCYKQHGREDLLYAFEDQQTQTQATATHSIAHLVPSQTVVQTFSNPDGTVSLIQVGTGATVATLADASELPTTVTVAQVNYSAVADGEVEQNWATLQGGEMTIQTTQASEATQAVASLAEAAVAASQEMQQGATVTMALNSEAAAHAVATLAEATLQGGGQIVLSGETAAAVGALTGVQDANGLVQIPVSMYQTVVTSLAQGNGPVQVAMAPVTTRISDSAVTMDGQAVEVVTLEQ
Sequence of Steroid hormone receptor ERR1 (Homo sapiens) (P11474 whole entry, looked up, the tested form may be a part): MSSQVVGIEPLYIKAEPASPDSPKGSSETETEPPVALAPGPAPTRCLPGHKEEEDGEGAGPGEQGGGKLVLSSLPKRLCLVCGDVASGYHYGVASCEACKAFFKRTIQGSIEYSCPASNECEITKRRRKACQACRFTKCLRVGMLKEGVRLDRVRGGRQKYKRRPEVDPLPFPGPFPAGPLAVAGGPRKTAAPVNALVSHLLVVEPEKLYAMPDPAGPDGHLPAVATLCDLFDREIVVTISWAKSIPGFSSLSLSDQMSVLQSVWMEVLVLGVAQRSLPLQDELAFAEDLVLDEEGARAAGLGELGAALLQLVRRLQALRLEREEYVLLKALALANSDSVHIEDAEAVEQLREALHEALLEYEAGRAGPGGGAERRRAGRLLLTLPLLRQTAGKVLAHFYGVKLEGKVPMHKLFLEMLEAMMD
Sequence of Transcriptional activator Myb (Homo sapiens) (P10242 whole entry, looked up): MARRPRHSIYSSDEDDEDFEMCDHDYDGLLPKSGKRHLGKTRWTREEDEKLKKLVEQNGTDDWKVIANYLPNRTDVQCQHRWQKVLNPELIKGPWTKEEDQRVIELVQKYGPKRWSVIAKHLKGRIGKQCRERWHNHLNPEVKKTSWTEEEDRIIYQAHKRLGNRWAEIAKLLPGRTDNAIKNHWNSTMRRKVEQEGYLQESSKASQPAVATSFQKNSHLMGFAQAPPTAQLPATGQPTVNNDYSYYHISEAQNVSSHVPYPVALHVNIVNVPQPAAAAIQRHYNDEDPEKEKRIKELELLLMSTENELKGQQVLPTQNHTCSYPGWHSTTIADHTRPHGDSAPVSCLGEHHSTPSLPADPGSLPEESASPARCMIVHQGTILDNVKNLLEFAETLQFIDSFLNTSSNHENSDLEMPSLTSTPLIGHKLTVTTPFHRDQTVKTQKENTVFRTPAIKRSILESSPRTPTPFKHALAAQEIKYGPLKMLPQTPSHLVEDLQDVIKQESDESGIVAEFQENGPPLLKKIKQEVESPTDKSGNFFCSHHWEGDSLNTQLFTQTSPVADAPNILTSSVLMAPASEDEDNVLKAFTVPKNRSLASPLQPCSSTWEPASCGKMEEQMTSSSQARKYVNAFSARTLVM
Sequence of Glucocorticoid receptor (Homo sapiens) (P04150 whole entry, looked up, the tested form may be a part): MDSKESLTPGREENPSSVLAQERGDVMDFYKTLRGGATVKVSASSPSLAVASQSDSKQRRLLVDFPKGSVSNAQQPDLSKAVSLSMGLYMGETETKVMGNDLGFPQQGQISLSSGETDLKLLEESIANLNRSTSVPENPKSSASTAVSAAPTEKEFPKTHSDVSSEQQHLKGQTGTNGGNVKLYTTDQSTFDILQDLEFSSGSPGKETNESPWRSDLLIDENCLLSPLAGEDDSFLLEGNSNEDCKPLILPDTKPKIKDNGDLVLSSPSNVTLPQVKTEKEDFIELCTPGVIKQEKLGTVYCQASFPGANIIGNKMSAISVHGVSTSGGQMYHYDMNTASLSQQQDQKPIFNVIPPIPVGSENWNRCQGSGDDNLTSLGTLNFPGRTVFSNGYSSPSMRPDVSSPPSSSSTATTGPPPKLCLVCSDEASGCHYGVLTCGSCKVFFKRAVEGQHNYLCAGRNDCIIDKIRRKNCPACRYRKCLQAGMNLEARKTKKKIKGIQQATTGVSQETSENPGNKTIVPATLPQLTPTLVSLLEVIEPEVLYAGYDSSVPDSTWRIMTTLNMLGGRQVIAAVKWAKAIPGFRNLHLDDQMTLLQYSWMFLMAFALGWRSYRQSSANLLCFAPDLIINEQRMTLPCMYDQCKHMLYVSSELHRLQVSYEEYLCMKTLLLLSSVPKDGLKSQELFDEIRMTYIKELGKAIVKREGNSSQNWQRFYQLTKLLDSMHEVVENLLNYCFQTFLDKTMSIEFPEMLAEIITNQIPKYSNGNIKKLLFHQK
Sequence of Oxysterols receptor LXR-beta (Homo sapiens) (P55055 whole entry, looked up, the tested form may be a part): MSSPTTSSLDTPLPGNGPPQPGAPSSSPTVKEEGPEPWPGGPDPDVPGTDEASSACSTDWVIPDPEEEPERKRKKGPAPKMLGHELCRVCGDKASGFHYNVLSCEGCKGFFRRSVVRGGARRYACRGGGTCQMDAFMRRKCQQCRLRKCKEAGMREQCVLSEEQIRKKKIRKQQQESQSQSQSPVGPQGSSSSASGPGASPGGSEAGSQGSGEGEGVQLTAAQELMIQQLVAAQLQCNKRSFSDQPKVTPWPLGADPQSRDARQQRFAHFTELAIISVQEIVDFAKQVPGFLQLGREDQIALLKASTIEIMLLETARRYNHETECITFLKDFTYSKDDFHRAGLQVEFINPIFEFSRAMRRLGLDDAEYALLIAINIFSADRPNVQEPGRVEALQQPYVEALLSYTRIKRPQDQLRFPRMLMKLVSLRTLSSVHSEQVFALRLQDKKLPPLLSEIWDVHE
Sequence of Estrogen-related receptor gamma (Homo sapiens) (P62508 whole entry, looked up, the tested form may be a part): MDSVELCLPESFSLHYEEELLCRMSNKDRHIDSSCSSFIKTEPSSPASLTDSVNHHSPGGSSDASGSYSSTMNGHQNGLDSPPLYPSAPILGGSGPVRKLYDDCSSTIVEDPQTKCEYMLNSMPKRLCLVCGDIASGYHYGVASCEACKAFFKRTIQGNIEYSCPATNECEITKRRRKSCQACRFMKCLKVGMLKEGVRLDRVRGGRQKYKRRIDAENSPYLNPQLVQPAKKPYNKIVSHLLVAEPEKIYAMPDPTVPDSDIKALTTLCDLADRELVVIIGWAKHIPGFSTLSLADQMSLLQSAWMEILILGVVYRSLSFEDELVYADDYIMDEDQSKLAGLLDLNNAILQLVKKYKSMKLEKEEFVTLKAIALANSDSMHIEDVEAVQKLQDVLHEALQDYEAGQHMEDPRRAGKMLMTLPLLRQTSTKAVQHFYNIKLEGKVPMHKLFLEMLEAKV
Sequence of X-box-binding protein 1 (Homo sapiens) (P17861 whole entry, looked up): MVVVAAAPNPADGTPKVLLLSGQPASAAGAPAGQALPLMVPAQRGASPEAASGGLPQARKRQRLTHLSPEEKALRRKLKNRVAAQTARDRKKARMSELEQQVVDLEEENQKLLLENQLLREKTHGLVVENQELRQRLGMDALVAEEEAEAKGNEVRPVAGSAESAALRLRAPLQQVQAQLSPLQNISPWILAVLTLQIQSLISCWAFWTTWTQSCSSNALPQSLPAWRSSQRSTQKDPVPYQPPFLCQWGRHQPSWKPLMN

For the molecule `FC(OC(F)(F)C(F)(F)C(F)(F)F)C(F)(F)F` (stereo not drawn), the molecule was classed as inactive in [1], in [2], in [3], in assay [4], in assay [5] and in assay [6]. In addition, the molecule was called inactive in assay [7], in assay [8], in assay [9], in assay [10], in assay [11] and in [12]. In addition, the molecule was called inactive in assay [13], in assay [14] and in assay [15].
For the molecule `O=C(NO)c1ccccc1`, the AC50 in assay [1] was 75.5 µM (active) [middle of 4 runs]; in [2] it was 27.5 µM (active) and 26.7 µM (active). For the same molecule, the molecule was called inactive in [2], in [3], in assay [6], in assay [16], in assay [7] and in [8]. Also, the result in assay [9], in assay [10], in [17], in assay [13], in assay [18] and in [14] was inactive. Also, the result in assay [15] was inactive.
For `CCCCCCCCCCCC[N+](C)(C)Cc1ccccc1`, the outcome in [1], in [2], in [3], in [19], in assay [16] and in assay [9] was inactive. Further, the outcome in assay [11], in assay [12], in assay [17], in assay [13], in assay [18] and in [20] was inactive. The molecule was called inactive in assay [14] and in assay [15]. Besides, the half-maximal activity concentration (AC50) in assay [3] was 13.2 µM (active); in assay [19] it was 11.1 µM (active); in assay [16], 168 µM (active); in assay [14], 11.1 µM (active).
`CCCCCCc1ccc(N)cc1`: the molecule was called inactive in assay [1], in assay [2], in [3], in assay [4], in [6] and in [9]. For the same molecule, the call in assay [10], in [11], in [12], in [17], in assay [13] and in [18] was inactive. In addition, the result in [14] and in [15] was inactive. The concentration at half-maximal activity (AC50) in assay [5] is 11.6 µM (active).
